This note sets out measurements from PubChem BioAssay (NCATS).

SMILES strings stand for the structures. Inconclusive results are not listed. Calls of active or inactive are those of the source. Unless noted, calls follow the shape of the dose curve; as a rule, active = well fitted curve in the direction sought with a large enough effect; inconclusive = small, poorly fitted or top-dose-only effect, or another doubt; inactive = no such curve, though single readings can be large; an effect the other way counts as inactive or inconclusive.

Test [1] is described as follows: qHTS drug screen for cell cycle checkpoint inhibitors in PARPi-resistant BRCA-mutant ovarian cancer cell lines. (AID 1963452; calls by dose curve; also: potency is read from the fitted curve at half-maximal effect). Conditions: PEO1/OlaR viability, CellTiter-Glo luminescence, 96 h; for Z-AUC: stronger effect = lower value. The method, boiled down: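 PEO1, PEO4 and PEO1/OlaR ovarian cancer cells, 600 per well, exposed 96 h at 37C to a dilution series. Viability read by CellTiter-Glo luminescence, normalized to DMSO and empty wells; activity summarized as Z-AUC.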
For orientation: In qHTS, concentration-response curves come from the screen itself.

The nature of test [2]: qHTS profiling for inhibitors of Plasmodium falciparum proliferation (AID 504749). Also: potency is read from the fitted curve at half-maximal effect.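 As to activity, negative = inhibition: 0% = DMSO vehicle and full inhibition = artemisinin control.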 As to all read-outs here: nearly all actives have a fitted effect of over 60% in size. The note with it: P. falciparum in erythrocytes, SYBR Green DNA, 72 h; for activity, negative = inhibition: at 28.7 µM (top of the series). The method, boiled down:
(§1)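 Fluorescence of SYBR Green-bound parasite DNA, read at 485/535 nm, served as the growth measure. Infected erythrocytes were cultured with compound 72 h; artemisinin (0.29 uM) and DMSO wells defined the normalization range.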

The next test has as its system 3D7. The description is as above. Conditions: P. falciparum in erythrocytes, SYBR Green DNA, 72 h; series mostly up to 28.7 µM. The method, boiled down:
as §1

A further test concerns AS120. The description is as above. The note with it: P. falciparum in erythrocytes, SYBR Green DNA, 72 h; series mostly up to 28.7 µM. The method, boiled down:
as §1

Test [3] deals with Cytochrome P450 3A4 (Homo sapiens) (UniProt P08684). The test can be described thus: qHTS for inhibitors of CYP3A4 against the NCATS DSHEA and TCM libraries (AID 1919971).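 Also: % is scaled to controls: 0 for no effect and ±100 for the full control effect; inhibition lowers luminescence from luciferin made by CYP3A4.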 The note with it: recombinant CYP3A4 enzyme activity, luminescence qHTS; series mostly up to 34.1 µM. The procedure, abridged: (§2)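 Substances were tested against enzyme with a pro-luciferin substrate; minus-enzyme wells served as background. After NADPH-initiated oxidation (30-45 min, RT), light was generated with P450-Glo reagent.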
Sequence of Cytochrome P450 3A4 (Homo sapiens) (P08684 whole entry, looked up): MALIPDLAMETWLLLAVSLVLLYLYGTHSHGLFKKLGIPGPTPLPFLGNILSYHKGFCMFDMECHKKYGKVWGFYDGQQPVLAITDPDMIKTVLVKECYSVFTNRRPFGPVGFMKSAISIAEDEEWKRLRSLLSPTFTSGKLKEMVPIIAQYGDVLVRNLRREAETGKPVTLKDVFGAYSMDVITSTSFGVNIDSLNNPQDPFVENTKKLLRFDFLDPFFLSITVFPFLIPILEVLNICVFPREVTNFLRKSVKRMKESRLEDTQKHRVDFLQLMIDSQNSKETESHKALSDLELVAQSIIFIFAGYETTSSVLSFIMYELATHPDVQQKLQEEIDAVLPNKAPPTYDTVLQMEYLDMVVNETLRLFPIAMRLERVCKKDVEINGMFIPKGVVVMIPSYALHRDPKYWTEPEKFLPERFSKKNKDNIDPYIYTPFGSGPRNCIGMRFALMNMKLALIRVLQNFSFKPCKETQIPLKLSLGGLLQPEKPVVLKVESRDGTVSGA

Test [4] has as its target Cytochrome P450 2D6 (Homo sapiens) (UniProt P10635). Nature of the test: qHTS for inhibitors of CYP2D6 against the NCATS DSHEA and TCM libraries (AID 1919972). Also: % is scaled to controls: 0 for no effect and ±100 for the full control effect. Conditions: CYP2D6 enzymatic inhibition, luminescence qHTS; series mostly up to 34.1 µM. The method, boiled down:
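qHTS, concentration–response format with most substances from 19.5 nM. CYP2D6 + pro-luciferin substrate, 15 min with compound, then 1x NADPH regen, 30–45 min RT dark. Glo detection 30 min, luminescence. Quinidine control.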

Test [5] concerns the target Cytochrome P450 2C19 (Homo sapiens) (UniProt P33261). Nature of the test: qHTS for inhibitors of CYP2C19 against the NCATS DSHEA and TCM libraries (AID 1919974).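 Also: luminescence from luciferin released by CYP2C19 oxidation of a pro-luciferin substrate; % is scaled to controls: 0 for no effect and ±100 for the full control effect.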 Conditions: CYP2C19 enzyme inhibition, luminescence qHTS; series mostly up to 34.1 µM. The procedure, abridged: as §2
Test [6] is described as follows: KB-3-1 P-gp reporter qHTS against the NCATS DSHEA and TCM libraries (AID 1919975). Also: 0% is about no effect. The note with it: KB-3-1 parental cells, CellTiter-Glo luminescence viability, 72 h; series mostly up to 26.1 µM. The method, boiled down:
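Parental KB-3-1 human cervical adenocarcinoma cells (500 cells/well, DMEM + 10% FBS) were treated with substances for ~72 h at 37C; viability was read by CellTiter-Glo luminescence.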

A short description of test [7]: qHTS Counterscreen for compound interference against the NCATS DSHEA and TCM libraries (AID 1919978). Also: % of control where 0% means no effect. Conditions: firefly luciferase detection reagent interference, luminescence. The procedure, abridged: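 D-luciferin (1 uM final) or 100 mM potassium phosphate buffer alone was preincubated 15 min at RT with compounds (19.5 nM to 39.8 uM final). Luciferin detection reagent was then added and luminescence read after 30 min at RT.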

A short description of test [8]: Dual reporter qHTS for agonist of Pregnane X Receptor (hPXR) against the NCATS DSHEA and TCM libraries: Fluorescence readout (AID 1920058). Also: 0% is about no effect. The note with it: PXR dual reporter cells; series mostly up to 40 µM. The method, boiled down:
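Fluorescence read-out for cell viability: CellTiter-Fluor, 1 h at 37 °C, Ex/Em 405/540 nm. This followed ~24 h treatment of hPXR-Luc HepG2 cells with substances in agonist mode.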

Test [9] deals with Nuclear receptor subfamily 1 group I member 2 (Homo sapiens) (UniProt O75469). Nature of the test: Dual reporter qHTS for agonist of Pregnane X Receptor (hPXR) against the NCATS DSHEA and TCM libraries: Luminescence readout (AID 1920059). Also: 0% is about no effect. The note with it: hPXR dual reporter cells, luciferase luminescence agonist; series mostly up to 40 µM. The method, boiled down:
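hPXR-LucHepG2 cells in phenol red-free DMEM with 5% charcoal-stripped FBS, 2000 cells/well, attached 5 h, then exposed 24 h at 37C to compounds; rifampicin as positive agonist control (2.8 nM–92 uM). Luciferase luminescence read.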

For test [10] the target is unchanged. Nature of the test: Dual reporter qHTS for antagonist of Pregnane X Receptor (hPXR) against the NCATS DSHEA and TCM libraries: Luminescence Readout (AID 1920060).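 Also: HepG2 cells carrying hPXR luciferase reporter stimulated with rifampicin at 2 µM; 0% is about no effect.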 Conditions: hPXR dual reporter cells, luciferase luminescence, antagonist mode; series mostly up to 40 µM. The procedure, abridged: (§3)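 HepG2 hPXR-Luc, 2000 cells/well, charcoal-stripped FBS medium; 5 h attach; RIF 2 uM final; 24 h 37C/5% CO2; CellTiter-Fluor 1 h, fluor 405/540; ONE-Glo 30 min RT, lum.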

Test [11] can be described thus: Dual reporter qHTS for antagonist of Pregnane X Receptor (hPXR) against the NCATS DSHEA and TCM libraries: Fluorescence Readout (AID 1920061). Also: 0% is about no effect. The note with it: PXR dual reporter cells, antagonist mode; series mostly up to 40 µM. The procedure, abridged: as §3
A further test has as its system 7G8. The test can be described thus: qHTS profiling for inhibitors of Plasmodium falciparum proliferation (AID 504749). Also: nearly all actives have a fitted effect of over 60% in size. Also: potency is read from the fitted curve at half-maximal effect.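 As to activity, negative = inhibition: 0% = DMSO vehicle and full inhibition = artemisinin control.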 Conditions: P. falciparum in erythrocytes, SYBR Green DNA, 72 h; series mostly up to 28.7 µM. The method, boiled down:
as §1

The test system of the next test is AA1029. The test is described as above. Conditions: P. falciparum in erythrocytes, SYBR Green DNA, 72 h; series mostly up to 28.7 µM. The method, boiled down: as §1
Test [12] in a line: Primary fluorescence-based thiol-reactive (MSTI) qHTS assay for identification of artifact compounds. (AID 1845221).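 Also: thiol-reactive compounds lower the probe fluorescence signal; nearly all actives have a fitted effect of over 65% in size.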 The note with it: MSTI thiol-reactivity probe, 1 h; series mostly up to 53.8 µM. The procedure, abridged:
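One-hour, room-temperature, dark incubation of compound with 4 uM MSTI in PBS (pH 7.4, 2% DMSO) precedes a fluorescence read at 525 nm excitation, 598 nm emission; Hill-equation fitting yields concentration-response values.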

The test system of test [13] is Nanoluciferase (engineered Oplophorus gracilirostris luciferase). Nature of the test: Primary Nanoluciferase (NLuc) qHTS assay for identification of artifact compounds. (AID 1845222).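 Also: NLuc secreted into diluted conditioned medium of S16 cells; 0% = DMSO and -100% = no enzyme.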 The note with it: NLuc-conditioned medium, Nano-Glo luminescence, 5 min; series mostly up to 54.1 µM. The method, boiled down:
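Using secreted nanoluciferase in S16 culture medium (0.22 um filtered, 1:55 dilution), compounds were preincubated 15 min at RT. Signal was generated with Nano-Glo reagent (1:100) over 5 min.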

Test [14] can be described thus: Primary redox qHTS assay for identification of artifact compounds. (AID 1845223).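 Also: 0% = DMSO and 100% = reference compound.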 Conditions: Amplex Red/HRP redox cycling with DTT, fluorescence; series mostly up to 53.8 µM. The method, boiled down: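 Redox-cycling detection via DTT (250 uM final) oxidation coupled to Amplex Red (25 uM)/HRP (250 mU/mL) in HBSS. 15 min preincubation plus 30 min after DTT, room temperature. Ex/Em 525/598 nm; 4-parameter Hill fit against DMSO and 10 uM DA3003.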

Setting [15] is: measured here: PEO1 parental Z-AUC.

Sequence of Nuclear receptor subfamily 1 group I member 2 (Homo sapiens) (O75469 whole entry, looked up): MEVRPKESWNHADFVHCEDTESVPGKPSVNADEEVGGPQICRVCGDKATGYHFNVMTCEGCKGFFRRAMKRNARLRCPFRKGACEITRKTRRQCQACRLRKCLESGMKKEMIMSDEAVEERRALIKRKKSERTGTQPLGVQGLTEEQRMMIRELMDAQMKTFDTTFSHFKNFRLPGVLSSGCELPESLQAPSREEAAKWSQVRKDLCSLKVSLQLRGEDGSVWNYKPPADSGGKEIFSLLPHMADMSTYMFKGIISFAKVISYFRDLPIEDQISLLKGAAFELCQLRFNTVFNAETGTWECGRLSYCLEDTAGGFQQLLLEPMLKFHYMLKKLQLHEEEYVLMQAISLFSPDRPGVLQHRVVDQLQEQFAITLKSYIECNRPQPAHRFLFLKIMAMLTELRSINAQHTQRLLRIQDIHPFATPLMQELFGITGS
Sequence of Cytochrome P450 2C19 (Homo sapiens) (P33261 whole entry, looked up): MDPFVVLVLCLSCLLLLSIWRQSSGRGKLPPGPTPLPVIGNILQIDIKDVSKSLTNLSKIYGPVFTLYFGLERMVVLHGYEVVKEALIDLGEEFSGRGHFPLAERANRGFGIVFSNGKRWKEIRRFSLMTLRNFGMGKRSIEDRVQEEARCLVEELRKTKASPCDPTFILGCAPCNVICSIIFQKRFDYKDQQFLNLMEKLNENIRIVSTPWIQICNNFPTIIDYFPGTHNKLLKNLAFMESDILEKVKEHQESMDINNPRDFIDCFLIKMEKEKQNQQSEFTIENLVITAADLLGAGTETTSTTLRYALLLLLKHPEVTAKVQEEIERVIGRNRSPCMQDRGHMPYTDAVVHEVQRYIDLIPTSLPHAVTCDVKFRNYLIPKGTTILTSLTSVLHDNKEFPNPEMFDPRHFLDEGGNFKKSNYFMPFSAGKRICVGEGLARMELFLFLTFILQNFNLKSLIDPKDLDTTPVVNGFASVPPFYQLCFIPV
Sequence of Cytochrome P450 2D6 (Homo sapiens) (P10635 whole entry, looked up): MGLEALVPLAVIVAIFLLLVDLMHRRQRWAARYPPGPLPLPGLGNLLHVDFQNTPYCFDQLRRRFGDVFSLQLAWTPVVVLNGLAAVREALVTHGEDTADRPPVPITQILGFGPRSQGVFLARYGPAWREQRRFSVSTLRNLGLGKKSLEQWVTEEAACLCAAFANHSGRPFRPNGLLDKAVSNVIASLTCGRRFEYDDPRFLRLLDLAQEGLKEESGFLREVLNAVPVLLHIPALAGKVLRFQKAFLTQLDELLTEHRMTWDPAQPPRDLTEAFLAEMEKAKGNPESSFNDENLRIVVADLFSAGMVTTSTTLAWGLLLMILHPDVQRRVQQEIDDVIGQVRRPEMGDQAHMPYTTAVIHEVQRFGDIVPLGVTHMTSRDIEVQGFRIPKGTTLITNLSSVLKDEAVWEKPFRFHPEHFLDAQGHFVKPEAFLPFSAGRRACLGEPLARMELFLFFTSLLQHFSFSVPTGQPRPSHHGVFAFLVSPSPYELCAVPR

Take `CC(=O)O[C@H]1C[C@@H]2CC[C@@H]3[C@H](CC[C@@]4(C)[C@H]3C[C@H]([N+]3(C)CCCCC3)[C@@H]4OC(C)=O)[C@@]2(C)C[C@@H]1N1CCCCC1`: the Z-AUC in [1] is 1.73 (inactive); in [1] (setting [15]), 1.43; in test [1] (measured here: PEO4 Z-AUC), 1.85. Besides, in [2] (parasite line B), the activity, negative = inhibition was -19.6% (inactive). The Potency result in the test on 3D7 and in the test on AS120 was “inactive” throughout.
As to `CCN1CCN(C(=O)N[C@@H](C(=O)N[C@@H]2C(=O)N3C(C(=O)O)=C(CSc4nnnn4C)CS[C@H]23)c2ccc(O)cc2)C(=O)C1=O`, the values for the Z-AUC in test [1], in test [1] (setting [15]) and in [1] (measured here: PEO4 Z-AUC) were 0.353 (inactive), 0.559 and 0.224, respectively.
With `CCCCCCCCCCCCCCCC(=O)O`, the result in test [3], in test [4], in test [5], in [6], in [8] and in test [9] was inactive. In addition, the call in test [10] and in [11] was inactive. In addition, in [7], the max response is 2.55% (inactive). In addition, the activity, negative = inhibition in [2] (parasite line A) is -0.389% (inactive); in test [2] (parasite line B), 7.62% (inactive). Moreover, the Potency entry with 3D7, with 7G8, in the test with AA1029 and with AS120 was “inactive” in each case.
Turning to `C=C[C@H]1CN2CC[C@H]1C[C@H]2[C@H](O)c1ccnc2ccc(OC)cc12`, the molecule was called inactive in [12], in [13] and in test [14].
Turning to `CCN(CC)CCOc1ccccc1C(=O)CCc1ccccc1`, the figures for the activity, negative = inhibition in test [2] (parasite line A) and in test [2] (parasite line B) were 2.97% (inactive) and -13.2% (inactive), respectively. The Potency result in the test on 3D7 is “inactive”.
In the case of `CN1CCN(C2=Nc3cc(F)ccc3Cc3ccccc32)CC1`, the activity, negative = inhibition is -5.08% (inactive) in test [2] (parasite line A) and -0.186% (inactive) in test [2] (parasite line B). Besides, the Potency result in the test on 3D7 is “inactive”. In addition, the Potency in the test on 7G8 was 12.6 µM (active).
`O=c1[nH]c(=O)n([C@H]2C[C@H](O)[C@@H](CO)O2)cc1F`: the Potency in [1] is 245 nM (active). Besides, the Z-AUC in test [1] (setting [15]) was -1.95; in test [1] (measured here: PEO4 Z-AUC) it was -1.41. Moreover, the activity, negative = inhibition in test [2] (parasite line A) is 0.388% (inactive); in [2] (parasite line B), -0.681% (inactive). Besides, the Potency entry with 3D7, with AA1029 and in the test on AS120 was “inactive” throughout.
With `CN1CCN(C2=Nc3ccccc3Sc3ccc(Cl)cc32)CC1`, the activity, negative = inhibition in test [2] (parasite line A) was -8.05% (inactive); in test [2] (parasite line B) it was -25.1% (inactive).
`C#C[C@]1(O)CC[C@H]2[C@@H]3CCC4=CC(=O)CC[C@@H]4[C@H]3CC[C@@]21CC`: the Z-AUC in [1] was -1.07 (inactive); in [1] (setting [15]), -0.819; in test [1] (measured here: PEO4 Z-AUC), -0.784. For the same molecule, the activity, negative = inhibition in test [2] (parasite line A) is -9.46% (inactive); in [2] (parasite line B), -6.83% (inactive). The Potency entry with 3D7, in the test on AA1029 and in the test on AS120 was “inactive” each time.
On to `O=C(c1ccc(F)cc1)C1CCN(CCn2c(=S)[nH]c3ccccc3c2=O)CC1`, for which the Potency was 5.01 µM (active) in [2] (parasite line A); 10 µM (active) in [2] (parasite line B); 11.2 µM (active) with 3D7; 2.24 µM (active) with 7G8; 4.47 µM (active) in the test with AA1029; 2.82 µM (active) in the test with AS120.
`CCCCCCCCCCC[C@@H](C[C@@H]1OC(=O)[C@H]1CCCCCC)OC(=O)[C@H](CC(C)C)NC=O`: the figures for the Z-AUC in test [1], in [1] (setting [15]) and in [1] (measured here: PEO4 Z-AUC) were 1.22 (inactive), 1.61 and 1.43, respectively.
